PubChem BioAssay (NCATS)
Inconclusive results are not listed. Entries that show only a call come without a potency. Calls of active or inactive are those of the source. The call rests on the fitted dose curve; in most records, active means well fitted inhibition curve with a large enough effect; inconclusive means small, poorly fitted or top-dose-only effect; inactive means no such curve, though single readings can be large or run the other way. Peptide text beside a SMILES is read from it. * marks the point of attachment. PhAc = O=C(Cc1ccccc1)*

Each compound was assayed against Retinaldehyde dehydrogenase 3 (Homo sapiens) (UniProt P47895) (assay: qHTS for Inhibitors of the Aldehyde Dehydrogenase Family (ALDH1A3) Primary screen (AID 2061315)). Details: ALDH inhibition qHTS; series mostly up to 56 µM.
`Cc1cc(-c2nncc3c(C(C)(C)C)c(OCc4ncnn4C)nn23)no1` was tested, and the Potency was “inactive”. `COc1ccc(C(=O)N(CCC(C)C)Cc2nc(C)c(C)n2Cc2ccccc2C)c(OC)c1` was tested, and the Potency was “inactive”. With `Cc1nc2cc(-c3cc(F)cc(C#N)c3)ccc2s1` the Potency was “inactive”. For `O=C(NS(=O)(=O)c1ccc(Br)s1)c1ccc(Cl)cc1Cl`, the Potency was “inactive”. For `O=C(O)Cc1ccc2oc(-c3ccc(NC(=O)/C=C/c4ccc(Br)cc4)c(F)c3)nc2c1`, the Potency was “inactive”. `CN(CC(=O)N(Cc1ccc(C2CCCCC2)cc1)c1ccc(C(=O)O)cc1)S(=O)(=O)c1c(F)c(F)c(F)c(F)c1F` was tested, and the Potency was “inactive”. In the case of `CC(C)C(=O)c1cn(CC(=O)COc2ccc(Oc3ccccc3)cc2)c2ccc(C(=O)O)cc12`, the Potency is reported as “inactive”. `CC(C)(C#N)c1ccc(N2C(=O)OCc3cnc4ccc(-c5cnc6ccccc6c5)cc4c32)cc1` was tested, and the Potency was “inactive”. For `CC[C@H]1OC(=O)C[C@@H](O)[C@H](C)[C@@H](O[C@@H]2O[C@H](C)[C@@H](O)[C@H](N(C)C)[C@H]2O)[C@@H](CCN2C[C@H](C)C[C@H](C)C2)C[C@@H](C)C(=O)/C=C/C(C)=C/[C@@H]1CO[C@@H]1O[C@H](C)[C@@H](O)[C@@H](OC)[C@H]1OC`, the Potency was “inactive”. In the case of `CCOC(=O)CNC(=O)[C@@H]1CCCN1C(=O)Cc1ccccc1` (PhAc-Pro-Gly-OEt), the Potency is reported as “inactive”. `C(#Cc1cccc(CN2CCOCC2)c1)CCN1CCCCC1` was tested, and the Potency was “inactive”. In the case of `COc1cc(-n2cnc3cc(-c4ccc(Cl)cc4)sc3c2=O)ccc1OCCN1CCCC1`, the Potency is reported as “inactive”. For `COc1ccc(C2Sc3ccccc3N(CCN(C)C)C(=O)C2OC(C)=O)cc1` (configuration not stated), the Potency was “inactive”. In the case of `COc1cc(Nc2nc3ccccc3nc2NS(=O)(=O)c2cccc(NC(=O)c3ccc(C)c(OC)c3)c2)cc(OC)c1`, the Potency is reported as “inactive”. With `CN(C)S(=O)(=O)c1ccc(NC(=S)N2CCC(C(O)(c3ccccc3)c3ccccc3)CC2)cc1` the Potency was “inactive”. `COc1cc(NC(=O)c2cc(C3CC3)on2)c(OC)cc1Cl` was tested, and the Potency was “inactive”. With `FC(F)(F)c1cc(C(F)(F)F)c2ccc3nc(-c4nnco4)cn3c2n1` the Potency was “inactive”. `O=C(CCc1nnc2n(Cc3ccc(Cl)cc3)c(=O)c3ccccc3n12)NCCC1=CCCCC1` was tested, and the Potency was “inactive”. In the case of `Cn1c2ccc(F)cc2c2c(C(=O)N3CCCC3)cn(-c3ccccc3)c(=O)c21`, the Potency is reported as “inactive”. For `COCc1c(Cl)ccc2c1CC[C@H]2c1ncc[nH]1`, the Potency was “inactive”. For `Clc1ccccc1CNCC1CCC(CNCc2ccccc2Cl)CC1` (configuration not stated), the Potency was “inactive”. With `CN(C)c1nc(Cc2ccc(NC(=O)c3ccc(C(F)(F)F)cc3)cc2)nc(N(C)C)c1CC(=O)O` the Potency was “inactive”. `Cc1cccc2c1CC[C@H](CN1CCC(c3c(Cl)cccc3Cl)CC1)C[C@@H]2O` was tested, and the Potency was “inactive”. For `Cc1cc(C)c(-c2csc(NC(=O)c3ccccc3)n2)c(C)c1`, the Potency was “inactive”. `CS(=O)(=O)Nc1ccc2oc3c(OC(F)F)ccc(C(=O)Nc4c(Cl)cncc4Cl)c3c2c1` was tested, and the Potency was “inactive”. In the case of `CN(C)CCn1cc(-c2ccc(F)cc2)c(-n2cccc2)n1`, the Potency is reported as “inactive”. `CN(C)C(=O)NC1(c2ccccc2)CCN(CCC[C@]2(c3ccc(Cl)c(Cl)c3)CCCN(C(=O)c3ccccc3)C2)CC1` was tested, and the Potency was “inactive”.
